Results published in PubChem BioAssay.
Activity calls are given as the source filed them. Unless noted, the rule behind the calls is not given here.

Columns and labels:
[1] = resazurin metabolic signal in HepG2 cells – cell-based, resazurin fluorescence, 24 h, PK04 Diversity Set, profiling panel (AID 1172); settings: HepG2 viability, higher = more signal; note: test concentration not given here
[2] = budding yeast growth changes without added modifier – OD600, strain BY4716, 24 h, basal condition, primary screen (AID 1173); settings: S. cerevisiae BY4716 growth, OD600, 24 h; higher = more signal, called active from +8 up or from −8 down
[3] = viability profiling in MM1S myeloma cells – cell-based, resazurin fluorescence, basal, 24 h, PK04 Diversity Set, profiling panel (AID 1174); settings: higher = more signal, called active from +8 up or from −8 down;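 note: MM1S multiple myeloma cell line; test concentration not given here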
[4] = target: Dihydroorotate dehydrogenase (quinone), mitochondrial (Plasmodium falciparum (isolate 3D7)) (UniProt Q08210); test: inhibition of P. falciparum DHODH – biochemical, C-terminal His tag, absorbance 600 nm, primary screen (AID 1175); settings: PfDHODH enzyme, DCIP absorbance 600 nm; higher = more signal, called active from +8 up or from −8 down;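 note: recombinant parasite enzyme with a five histidine tag at its C terminus; test concentration not given here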
[5] = inhibition of PAO1 biofilm formation – strain PAO1, LB-PBS medium, absorbance 600 nm, primary screen (AID 1176); note: test concentration not given here; settings: P. aeruginosa PAO1 growth/biofilm, A600, 12 h; higher = more signal
[6] = growth modulation of vineyard yeast isolate – strain RM11-1a, OD600, basal, 24 h, primary screen (AID 1177);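 note: cultures grown under basal conditions with no added stressor; test concentration not given here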; settings: S. cerevisiae RM11-1a growth, OD600, 24 h; higher = more signal, called active from +8 up or from −8 down
[7] = growth of efflux-deficient E. coli DRC39 – strain DRC39, OD650, 24 h, E. coli filamentation inducers, primary screen (AID 1178);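 note: growth measured as culture turbidity by optical density at 650 nm; test concentration not given here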; settings: E. coli DRC39 acrAB, higher = more signal, called active from +8 up or from −8 down
[8] = growth of efflux-deficient E. coli DRC39 – strain DRC39, OD650, 48 h, E. coli filamentation inducers, primary screen (AID 1179);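 note: screen aims at cell division blockers that make cells filament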; settings: E. coli DRC39 delta-acrAB growth, higher = more signal, called active from +8 up or from −8 down
[9] = viability profiling in RPMI8226 myeloma cells – cell-based, resazurin fluorescence, basal, 24 h, PK04 Diversity Set, profiling panel (AID 1180); settings: higher = more signal;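 note: RPMI8826 multiple myeloma cell line at 5000 cells per well; test concentration not given here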
[10] = target: E3 ubiquitin-protein ligase XIAP (Homo sapiens) (UniProt P98170); test: small molecules binding XIAP protein – biophysical, small-molecule microarray, fluorescence 635 nm, primary screen (AID 1181); settings: higher = more signal;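 note: score merges 667 nm emission and signal to noise over triplicate slides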
Sequence of E3 ubiquitin-protein ligase XIAP (Homo sapiens) (P98170 whole entry, looked up): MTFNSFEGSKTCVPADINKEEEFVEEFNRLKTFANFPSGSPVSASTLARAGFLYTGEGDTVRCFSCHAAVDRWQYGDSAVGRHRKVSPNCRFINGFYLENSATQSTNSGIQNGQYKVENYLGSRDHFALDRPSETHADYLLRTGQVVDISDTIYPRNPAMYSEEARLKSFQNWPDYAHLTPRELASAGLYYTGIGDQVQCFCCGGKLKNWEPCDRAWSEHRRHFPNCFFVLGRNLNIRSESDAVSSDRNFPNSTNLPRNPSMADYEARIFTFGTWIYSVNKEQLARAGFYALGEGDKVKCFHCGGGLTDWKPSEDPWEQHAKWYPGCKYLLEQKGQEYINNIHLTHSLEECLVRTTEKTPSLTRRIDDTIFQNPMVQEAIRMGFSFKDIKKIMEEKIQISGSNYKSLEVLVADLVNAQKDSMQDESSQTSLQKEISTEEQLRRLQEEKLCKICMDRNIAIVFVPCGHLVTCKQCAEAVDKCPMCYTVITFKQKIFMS

Sequence of Dihydroorotate dehydrogenase (quinone), mitochondrial (Plasmodium falciparum (isolate 3D7)) (Q08210 whole entry, looked up): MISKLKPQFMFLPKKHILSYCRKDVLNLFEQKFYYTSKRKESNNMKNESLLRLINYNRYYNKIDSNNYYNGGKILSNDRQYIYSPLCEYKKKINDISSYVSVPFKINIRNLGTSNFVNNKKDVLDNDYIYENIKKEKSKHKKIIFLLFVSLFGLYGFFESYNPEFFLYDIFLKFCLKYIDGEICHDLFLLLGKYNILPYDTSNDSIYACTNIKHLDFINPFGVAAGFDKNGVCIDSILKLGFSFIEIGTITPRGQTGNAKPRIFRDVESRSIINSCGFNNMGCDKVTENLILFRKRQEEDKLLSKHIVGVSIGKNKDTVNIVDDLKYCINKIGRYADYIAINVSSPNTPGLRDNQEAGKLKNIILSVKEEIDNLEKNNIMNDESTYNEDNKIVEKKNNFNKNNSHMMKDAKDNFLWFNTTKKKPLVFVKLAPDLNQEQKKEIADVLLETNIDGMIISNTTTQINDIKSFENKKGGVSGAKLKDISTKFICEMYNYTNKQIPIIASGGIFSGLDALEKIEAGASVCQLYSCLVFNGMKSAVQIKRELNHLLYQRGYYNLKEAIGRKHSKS

Row | Compound | z-score [1] | z-score [2] | z-score [3] | composite z-score [4] | z-score [5] | z-score [6] | z-score [7] | z-score [8] | z-score [9] | composite z-score [10]
1 | C=C(CCCC)C(=O)CC[C@@H](OC(C)=O)c1cccc(OCCO)c1 | -0.749 | -17.8 (active) | -1.01 (inactive) | -3.64 (inactive) | 0.367 (inactive) | -19.2 (active) | -0.55 (inactive) | -0.528 (inactive) | -1.07 | 0.136
2 | O=C1[C@H]2[C@H]3[C@H](O)[C@H](O)CC(=NOC[C@@H](O)COCc4ccco4)[C@H]3CC[C@H]2C(=O)N1C1CCCCC1 | 0.0194 | -0.563 (inactive) | -0.304 (inactive) | -2.13 (inactive) | 0.188 (inactive) | -0.479 (inactive) | 0.426 (inactive) | -0.0377 (inactive) | -0.263 | 0.116
3 | CN(C)C(=O)[C@@]1(Cc2ccccc2)N=C(c2ccc(OCCCO)cc2)O[C@H]1c1ccccc1CN=[N+]=[N-] | -0.412 | -0.618 (inactive) | -1.23 (inactive) | 0.519 (inactive) | 0.535 (inactive) | -0.112 (inactive) | -0.0193 (inactive) | -0.139 (inactive) | -1.23 | 0.215
4 | CCOC(=O)[C@H](Cc1ccccc1)NC(=O)CCC1CC(OC(=O)NCc2ccc3c(c2)OCO3)CC2(CCCC(COC(=O)NCC(c3ccccc3)c3ccccc3)O2)O1 (stereo not given in full) | 0.56 | -1.14 (inactive) | 0.328 (inactive) | -0.219 (inactive) | 0.405 (inactive) | 0.445 (inactive) | 0.816 (inactive) | 0.381 (inactive) | 0.909 | -0.0351
5 | Cn1cccc1C(O)C1C=CC2C(=O)NC(=O)C2N1Nc1ccccn1 (stereo not given) | -1.49 | 0.784 (inactive) | -1.28 (inactive) | 1.21 (inactive) | 0.543 (inactive) | -0.0064 (inactive) | -0.512 (inactive) | -0.204 (inactive) | -0.868 | 0.203
6 | COCCCNC(=O)[C@@]1(C)c2ccccc2C(=O)N(Cc2ccc(OC(F)(F)F)cc2)[C@H]1c1ccc(CO)cc1 | -0.576 | -0.0763 (inactive) | -0.741 (inactive) | -0.617 (inactive) | 0.431 (inactive) | -0.419 (inactive) | 0.434 (inactive) | 1.17 (inactive) | -0.661 | -0.148
7 | O=C1c2ccccc2[C@@]2(Cc3ccccc3N(C3CC3)C2=O)[C@H](c2ccc(CO)cc2)N1Cc1ccccc1C(F)(F)F | -0.506 | 0.194 (inactive) | 0.187 (inactive) | -9.3 (active) | 0.242 (inactive) | -0.887 (inactive) | -0.201 (inactive) | -0.136 (inactive) | -0.398 | 0.0428
8 | CCN1C(=O)[C@H]2[C@H]3[C@H](O)[C@H](O)CC(=NOC(C)CN4CCCCc5nc(C)c(C)cc54)[C@@H]3CC[C@H]2C1=O (stereo not given in full) | -1.3 | -0.0913 (inactive) | -0.669 (inactive) | 0.301 (inactive) | -0.418 (inactive) | 0.002 (inactive) | 0.538 (inactive) | 1.2 (inactive) | -0.889 | -0.211
9 | N#Cc1ccc(NN2C(C(O)c3cccc4ccccc34)C=CC3C(=O)N(c4ccccc4)C(=O)C32)cc1 (stereo not given) | -0.707 | 0.185 (inactive) | -0.605 (inactive) | 0.199 (inactive) | 0.487 (inactive) | 0.806 (inactive) | -0.586 (inactive) | 0.434 (inactive) | -0.28 | 0.0791
10 | COCCOC(=O)N1C(=O)[C@@]2(c3cc(C#CC4(O)CCCCCC4)ccc31)[C@H](c1ccc(OCCO)cc1)N1[C@H](c3ccccc3)[C@H](c3ccccc3)OC(=O)[C@H]1[C@@H]2C(=O)NC[C@H](O)c1ccccc1 | -0.259 | 0.685 (inactive) | -0.596 (inactive) | 1.74 (inactive) | 1.91 (inactive) | 2.62 (inactive) | 0.393 (inactive) | 0.0869 (inactive) | 0.406 | -0.16
11 | O=C1[C@H]2[C@H]3[C@H](O)[C@H](O)CC(=NO[C@@H]4O[C@H](CO)[C@@H](O)[C@H](O)[C@H]4O)[C@@H]3CC[C@H]2C(=O)N1c1ccc(F)cc1F | 0.662 | -0.767 (inactive) | 0.412 (inactive) | -1.39 (inactive) | -0.118 (inactive) | -0.815 (inactive) | 0.789 (inactive) | 0.391 (inactive) | 0.741 | -0.313
12 | CCCC=C(CCC)[C@@H](NC(=O)c1ccc(-c2ccccc2)cc1)c1ccc(C(=O)OC)cc1 | 0.664 | 1.44 (inactive) | -0.438 (inactive) | 0.407 (inactive) | -0.126 (inactive) | 1.23 (inactive) | 0.0519 (inactive) | -0.21 (inactive) | -0.361 | 0.0512
13 | CCCNC(=O)OC[C@H]1O[C@H](CCON=CC[C@@H]2C=C[C@H](OC(C)=O)[C@@H](COC(C)=O)O2)C=C[C@@H]1Oc1ccc(OC)cc1 | 0.261 | 1.4 (inactive) | -0.387 (inactive) | -0.584 (inactive) | 0.0282 (inactive) | 0.394 (inactive) | 0.426 (inactive) | -0.371 (inactive) | 0.477 | -0.128
14 | Cc1ccc(F)cc1S(=O)(=O)N[C@@H]1CCN(Cc2ccc(CC(C)C)cc2)C1 | -0.367 | -17.2 (active) | -0.653 (inactive) | -0.687 (inactive) | 0.294 (inactive) | -14.5 (active) | -20.3 (active) | -17.4 (active) | -1.89 | -0.106
15 | CCOC(=O)CCN1C(=O)[C@H]2[C@H]3[C@H](O)[C@H](O)CC(=NOCc4ccccc4)[C@@H]3CC[C@H]2C1=O | -0.0233 | -0.949 (inactive) | -0.406 (inactive) | 0.404 (inactive) | 0.683 (inactive) | -0.172 (inactive) | -0.852 (inactive) | -0.599 (inactive) | -0.103 | 0.0455
16 | CC(C)(C)OC(=O)CC[C@]1(C(N)=O)COC(c2ccc(OCCCO)cc2)=N1 | -0.722 | 0.0462 (inactive) | -1.43 (inactive) | 0.0996 (inactive) | 0.134 (inactive) | -0.788 (inactive) | -0.34 (inactive) | 0.381 (inactive) | -0.751 | 0.276
17 | COC(=O)C1=C(C)N(Cc2ccccc2)[C@]23O[C@](C(=O)OC)(C(=O)N2[C@@H]1c1ccccc1)[C@H]1CCOC(=O)[C@H]13 | 0.338 | 0.424 (inactive) | 0.444 (inactive) | 1.01 (inactive) | -0.765 (inactive) | 1.55 (inactive) | 0.0676 (inactive) | -0.164 (inactive) | 0.732 | 0.0896
